Results on 20 compounds are retold here after PubChem BioAssay.

The structures appear in SMILES notation. Values without a mark were called inactive. For some of these results: Entries with a potency or affinity are not part of this list. The source made the active and inactive calls. Unless noted, no rule for the calls is given here.

The nature of experiment [1]: antimalarial activity against Dd2 strain (AID 2302;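 active = growth inhibition above 50% at the single 2 µM test dose, taken to imply half-maximal potency below 2 µM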;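 also: 0% = DMSO untreated growth and 100% = chloroquine plus artemisinin killed control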). As to conditions: P. falciparum Dd2 in RBCs, LDH growth readout, 72 h; at 2 µM; hits give high values.
A short description of experiment [2]: human hepatoma cell viability loss – ATP luminescence, cytotoxicity control for P. falciparum antimalarial project, primary screen (AID 2303;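 active = inhibition above 50%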;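 also: 0% = DMSO wells and 100% = digitonin-killed cells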). As to conditions: HepG2 viability, 24-48 h, at 10 µM, hits give high values.
In experiment [3] the target is L-lactate dehydrogenase (Plasmodium falciparum (isolate CDC / Honduras)) (UniProt Q27743). The experiment is described as follows: PfLDH activity inhibition – cell lysate, 3D7 strain, counter-screen for P. falciparum growth inhibition project (AID 2304).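 Also: 0% = vehicle and 100% = reference inhibitor.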 As to conditions: P. falciparum 3D7 crude extract, LDH APAD/NBT absorbance; at 2 µM; hits give high values.
Experiment [4] is described as follows: inhibition of 3D7 malaria parasite growth – strain 3D7 (AID 2306).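 Also: 0% = DMSO wells and 100% = chloroquine plus artemisinin control wells.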 The settings on record: P. falciparum 3D7 erythrocytic growth, LDH absorbance, 72 h; at 2 µM; hits give high values.
Experiment [5] concerns the target Calcium-dependent protein kinase 1 (Plasmodium falciparum (isolate 3D7)) (UniProt P62344). The experiment is described as follows: PfCDPK1 kinase inhibitors, biochemical, TCAMS library (AID 1159585; cut-off not given, nearly all actives have IC50 up to about 0.98 µM;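 also: inhibitors leave more ATP so luminescence rises with inhibition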). As to conditions: recombinant PfCDPK1, Kinase-Glo ATP depletion luminescence. A general note: Kinase-Glo reads ATP consumption through a luciferase reaction.
Experiment [6] addresses Plasmodium falciparum protein kinase 6 (PK6, PF3D7_1337100) (UniProt Q8IDW1). The experiment is described as follows: PfPK6 kinase inhibitors, biochemical, TCAMS library (AID 1159586). As to conditions: recombinant PfPK6, Kinase-Glo ATP depletion luminescence.
Experiment [7] has as its target Protein kinase 7 (PK7), Plasmodium falciparum 3D7 (PF3D7_0213400) (UniProt Q7YTF7). Description: inhibition of Plasmodium PK7 catalytic activity – biochemical, TCAMS antimalarial set, Kinase-Glo luminescence (AID 1159587). The settings on record: recombinant PfPK7, Kinase-Glo ATP depletion luminescence.
Experiment [8] deals with Calcium-dependent protein kinase 4 (Plasmodium falciparum (isolate 3D7)) (UniProt Q8IBS5). Description: PfCDPK4 kinase inhibitors, biochemical, TCAMS library (AID 1159588; cut-off not given, nearly all actives have IC50 up to about 0.91 µM). The settings on record: recombinant PfCDPK4, Kinase-Glo ATP depletion luminescence.
Sequence of Calcium-dependent protein kinase 4 (Plasmodium falciparum (isolate 3D7)) (Q8IBS5 whole entry, looked up): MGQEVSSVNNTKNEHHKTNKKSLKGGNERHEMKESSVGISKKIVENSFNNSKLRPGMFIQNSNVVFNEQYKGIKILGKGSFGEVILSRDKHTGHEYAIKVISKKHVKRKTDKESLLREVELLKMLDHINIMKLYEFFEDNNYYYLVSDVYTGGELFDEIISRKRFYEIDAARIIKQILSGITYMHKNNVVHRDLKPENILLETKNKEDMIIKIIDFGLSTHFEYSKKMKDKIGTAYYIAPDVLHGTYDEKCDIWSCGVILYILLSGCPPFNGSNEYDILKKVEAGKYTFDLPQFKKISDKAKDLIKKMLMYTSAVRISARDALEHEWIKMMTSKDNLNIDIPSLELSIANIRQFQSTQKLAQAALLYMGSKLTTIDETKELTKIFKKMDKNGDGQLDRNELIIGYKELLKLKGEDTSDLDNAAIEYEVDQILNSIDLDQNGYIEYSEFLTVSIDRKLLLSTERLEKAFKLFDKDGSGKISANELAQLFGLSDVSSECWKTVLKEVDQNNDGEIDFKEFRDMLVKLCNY

Sequence of Calcium-dependent protein kinase 1 (Plasmodium falciparum (isolate 3D7)) (P62344 whole entry, looked up): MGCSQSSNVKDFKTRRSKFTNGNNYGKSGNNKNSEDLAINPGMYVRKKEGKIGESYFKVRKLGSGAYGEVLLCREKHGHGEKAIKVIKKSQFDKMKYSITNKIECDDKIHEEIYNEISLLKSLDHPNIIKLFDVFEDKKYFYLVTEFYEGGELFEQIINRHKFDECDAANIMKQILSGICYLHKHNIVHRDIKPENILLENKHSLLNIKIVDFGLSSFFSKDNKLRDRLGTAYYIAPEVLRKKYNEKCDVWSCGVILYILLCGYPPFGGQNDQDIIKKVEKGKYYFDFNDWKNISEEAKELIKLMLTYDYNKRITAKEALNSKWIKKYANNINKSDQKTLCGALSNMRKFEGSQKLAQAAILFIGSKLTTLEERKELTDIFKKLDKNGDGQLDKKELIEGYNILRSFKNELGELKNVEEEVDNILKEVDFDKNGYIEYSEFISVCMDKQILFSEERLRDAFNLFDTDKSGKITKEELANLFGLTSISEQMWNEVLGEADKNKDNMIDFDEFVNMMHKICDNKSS
Sequence of L-lactate dehydrogenase (Plasmodium falciparum (isolate CDC / Honduras)) (Q27743 whole entry, looked up): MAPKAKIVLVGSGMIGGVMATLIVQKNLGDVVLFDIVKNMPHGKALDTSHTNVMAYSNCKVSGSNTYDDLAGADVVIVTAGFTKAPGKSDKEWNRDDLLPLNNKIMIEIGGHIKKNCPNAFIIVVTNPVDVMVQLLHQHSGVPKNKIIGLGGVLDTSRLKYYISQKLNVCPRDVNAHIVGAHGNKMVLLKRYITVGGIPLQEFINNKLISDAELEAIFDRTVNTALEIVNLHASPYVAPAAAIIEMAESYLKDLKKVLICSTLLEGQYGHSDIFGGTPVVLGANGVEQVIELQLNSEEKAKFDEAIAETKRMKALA
Sequence of Protein kinase 7 (PK7), Plasmodium falciparum 3D7 (PF3D7_0213400) (Q7YTF7 1-343): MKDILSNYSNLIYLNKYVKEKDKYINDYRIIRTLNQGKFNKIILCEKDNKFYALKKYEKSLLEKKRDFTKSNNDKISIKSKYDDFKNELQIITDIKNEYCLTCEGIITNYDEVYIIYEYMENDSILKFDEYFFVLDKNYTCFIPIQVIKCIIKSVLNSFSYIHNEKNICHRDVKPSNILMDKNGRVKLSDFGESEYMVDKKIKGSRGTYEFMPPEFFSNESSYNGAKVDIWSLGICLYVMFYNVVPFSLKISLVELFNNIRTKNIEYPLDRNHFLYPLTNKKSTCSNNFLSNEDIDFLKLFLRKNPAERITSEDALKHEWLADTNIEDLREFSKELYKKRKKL
Sequence of Plasmodium falciparum protein kinase 6 (PK6, PF3D7_1337100) (Q8IDW1 1-305): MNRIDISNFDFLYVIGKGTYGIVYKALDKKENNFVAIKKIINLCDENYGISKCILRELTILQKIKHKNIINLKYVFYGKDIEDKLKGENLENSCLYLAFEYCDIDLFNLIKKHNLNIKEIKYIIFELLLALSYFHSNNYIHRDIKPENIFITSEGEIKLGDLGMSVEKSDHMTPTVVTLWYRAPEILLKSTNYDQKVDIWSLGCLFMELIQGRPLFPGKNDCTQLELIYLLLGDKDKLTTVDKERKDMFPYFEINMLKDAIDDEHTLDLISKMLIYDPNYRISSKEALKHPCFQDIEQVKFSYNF

As for `O=C(Nc1ccc(C(F)(F)F)cc1)c1cccc(S(=O)(=O)NC2CCN(Cc3ccccc3)C2)c1` (stereo not given), the growth inhibition is -2% in experiment [1] and 88% (active) in experiment [4]. Moreover, the inhibition (in general, the change of the read-out against control, counted positive when it falls) in experiment [2] is 39%; in experiment [3] it was -5%. The result in experiment [5], in experiment [6], in experiment [7] and in experiment [8] was inactive.

For the compound `Cc1cc(N2CCCN(C)CC2)nc(Nc2ccc(Cl)cc2)n1`, the growth inhibition in experiment [1] is 11%; in experiment [4], 96% (active). The inhibition in experiment [2] is 8%; in experiment [3] it was 1%. Moreover, the outcome in experiment [5], in experiment [6], in experiment [7] and in experiment [8] was inactive.

For the compound `C=CCn1c(C)cc(C(=O)COc2ccc(S(=O)(=O)N3CCOCC3)cc2[N+](=O)[O-])c1C`, the growth inhibition is 5% in experiment [1] and 94% (active) in experiment [4]. For the same compound, the inhibition in experiment [2] is 0%; in experiment [3], 3%. In addition, the outcome in experiment [5], in experiment [6], in experiment [7] and in experiment [8] was inactive.

Turning to `Cc1cccc(-c2nc3[nH]c(=O)cc(NC(=O)C(C)C)n3n2)c1`, the growth inhibition is 93% (active) in experiment [1] and 96% (active) in experiment [4]. In addition, the results for the inhibition in experiment [2] and in experiment [3] were -12% and 0%, respectively. For the same compound, the result in experiment [5], in experiment [6], in experiment [7] and in experiment [8] was inactive.

As for `COc1ccc(Nc2nc(C)cc(NCc3ccc(-c4c(C)noc4C)cc3)n2)cc1`, the growth inhibition is 50% (active) in experiment [1] and 99% (active) in experiment [4]. For the same compound, the inhibition in experiment [2] is 48%; in experiment [3], -5%. Further, the outcome in experiment [5], in experiment [6], in experiment [7] and in experiment [8] was inactive.

Consider `CC(C)(C)OC(=O)[C@H](CC(N)=O)NC(=O)c1ccc(-c2ccc(-c3nc4ccc(C(F)(F)F)cc4[nH]3)s2)cc1`, for which the growth inhibition is 88% (active) in experiment [1] and 94% (active) in experiment [4]. Besides, the inhibition is 62% (active) in experiment [2] and -2% in experiment [3]. Further, the result in experiment [5], in experiment [6], in experiment [7] and in experiment [8] was inactive.

On to `O=C(Nc1ccc(Cl)c(Cl)c1)Nc1ccc2c(c1)CCNCC2`, for which the values for the growth inhibition in experiment [1] and in experiment [4] were 37% and 86% (active), respectively. Moreover, the inhibition in experiment [2] was 13%; in experiment [3] it was -1%. Moreover, the result in experiment [5], in experiment [6], in experiment [7] and in experiment [8] was inactive.

Regarding `COc1cc2nc(C)nc(Nc3ccc4c(ccn4Cc4ccccc4)c3)c2cc1OC`, the growth inhibition is 99% (active) in experiment [1] and 101% (active) in experiment [4]. The inhibition in experiment [2] was 2%; in experiment [3], -7%. The outcome in experiment [5], in experiment [6], in experiment [7] and in experiment [8] was inactive.

Consider `COC(=O)c1sc(-c2ccc(Cl)cc2)cc1N(CCCN1CCC(N2CCCCC2)CC1)S(=O)(=O)c1ccc(C)cc1`, for which the growth inhibition was 86% (active) in experiment [1] and 103% (active) in experiment [4]. The inhibition is 25% in experiment [2] and -2% in experiment [3]. Besides, the outcome in experiment [5], in experiment [6], in experiment [7] and in experiment [8] was inactive.

Regarding `Cc1[nH]c(C)c(-c2ccc(Cl)cc2Cl)c(=O)c1Br`, the growth inhibition in experiment [1] is 57% (active); in experiment [4] it was 87% (active). Besides, the inhibition in experiment [2] is 3%; in experiment [3], -4%. Further, the outcome in experiment [5], in experiment [6], in experiment [7] and in experiment [8] was inactive.

Consider `CC(C)(C)OC(=O)N1CCC(C2CCN(C(=O)OC(C)(C)C)CC2)CC1`, for which the growth inhibition in experiment [1] is 28%; in experiment [4], 86% (active). The inhibition was -6% in experiment [2] and 1% in experiment [3]. In addition, the result in experiment [5], in experiment [6], in experiment [7] and in experiment [8] was inactive.

Regarding `COc1ccc(CNCc2ccc(F)cc2)cc1-c1ccc(S(=O)(=O)NCCN2CCCC2)cc1`, the growth inhibition in experiment [1] was 25%; in experiment [4] it was 91% (active). Besides, the inhibition is 38% in experiment [2] and 0% in experiment [3]. Besides, the outcome in experiment [5], in experiment [6], in experiment [7] and in experiment [8] was inactive.

As for `Nc1ccc(-c2ccc3ccnc(N)c3c2)cn1`, the growth inhibition in experiment [1] is 100% (active); in experiment [4], 101% (active). Moreover, the inhibition in experiment [2] was 43%; in experiment [3], 3%. The outcome in experiment [5], in experiment [6], in experiment [7] and in experiment [8] was inactive.

For `CCOc1ccc(NC(=O)c2cn3nc(-c4ccc(OCC)cc4)cc3nc2C2CCNCC2)cc1`, the results for the growth inhibition in experiment [1] and in experiment [4] were 39% and 102% (active), respectively. Besides, the inhibition in experiment [2] is 36%; in experiment [3], -11%. For the same compound, the outcome in experiment [5], in experiment [6], in experiment [7] and in experiment [8] was inactive.

As for `NC(=Nc1nc(-c2ccccn2)cc2ccccc12)c1cccc(Cl)c1`, the growth inhibition is 99% (active) in experiment [1] and 101% (active) in experiment [4]. Besides, the inhibition in experiment [2] was 54% (active); in experiment [3], 0%. In addition, the outcome in experiment [5], in experiment [6], in experiment [7] and in experiment [8] was inactive.

Take `N=C(N)c1cccc(-c2cc(-c3cccc(C(=N)N)c3)on2)c1`: the growth inhibition in experiment [1] is 78% (active); in experiment [4] it was 96% (active). Further, the inhibition in experiment [2] is 8%; in experiment [3], 3%. Also, the outcome in experiment [5], in experiment [6], in experiment [7] and in experiment [8] was inactive.

For the compound `O=C(/C=C/c1ccc(Cl)c(Cl)c1)NCCCCCN1CCC(NC(=O)Nc2ccc(C(F)(F)F)cc2)C1` (stereo not given), the figures for the growth inhibition in experiment [1] and in experiment [4] were 6% and 100% (active), respectively. Moreover, the inhibition is 11% in experiment [2] and -2% in experiment [3]. Moreover, the outcome in experiment [5], in experiment [6], in experiment [7] and in experiment [8] was inactive.

As for `Ic1cc(Nc2ncnc3ccsc23)ccc1OCc1ccccc1`, the values for the growth inhibition in experiment [1] and in experiment [4] were 81% (active) and 101% (active), respectively. Moreover, the inhibition in experiment [2] was 22%; in experiment [3], 4%. The outcome in experiment [5], in experiment [6], in experiment [7] and in experiment [8] was inactive.

Regarding `COc1cc2cc(Cc3cnc(N)nc3N)ccc2c(OC)c1OC`, the growth inhibition in experiment [1] is 2%; in experiment [4], 97% (active). The inhibition is 1% in experiment [2] and 7% in experiment [3]. Besides, the outcome in experiment [5], in experiment [6], in experiment [7] and in experiment [8] was inactive.

Consider `Cc1cc(C)cc(OCC(O)CN(Cc2cc(Cl)cc(Cl)c2)C(=O)Nc2ccc([N+](=O)[O-])cc2)c1` (stereo not given), for which the growth inhibition in experiment [1] is 38%; in experiment [4], 95% (active). Also, the inhibition in experiment [2] is -3%; in experiment [3], 4%. The result in experiment [5], in experiment [6], in experiment [7] and in experiment [8] was inactive.
